Rab7 wt GTP bind = alters GTP binding to wildtype dog Rab7 | GTP binding activity (percent of control), % at 10 µM | GST-Rab7 beads, fluorescent GTP binding, flow cytometry; actives lie on both sides; untreated = 100%, excess cold GTP = 0% | 190,000 compounds, 0.055% hits | AID 758;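 active means fluorescent GTP binding to Rab7 beads changed by at least 20 points from the 100% baseline, either direction, mostly lower; inconclusive means compound itself probably fluorescent, or too few beads counted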;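 further: median green fluorescence of bound Bodipy-FL-GTP per Rab7 bead population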
Rac1 wt GTP bind = alters GTP binding to wildtype human Rac1. GTP binding activity (% of control), % at 10 µM. 190,000 compounds, 0.27% hits. GST-Rac1 beads, fluorescent GTP binding, flow cytometry; actives lie on both sides; 0 = cold GTP competed, 100 = untreated. P63000;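 active means GTP binding activity at least 20 points away from the 100% control level, either lower or higher; inconclusive means compound flagged as likely green fluorescent, judged across all proteins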
HRas wt GTP = human HRas wildtype GTP binding, change in either direction; GTP binding activity, % at 10 µM; GST-Ras wt beads, Bodipy-FL-GTP binding, flow cytometry; actives lie on both sides; AID 759; 190,000 compounds, 0.14% hits;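 active means GTP binding activity at least 20% away from the 100% baseline, either lowered as inhibitor or raised as activator; inconclusive means flagged as likely green fluorescent, judged across all proteins in the well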
Target sequence (P01112 whole entry, looked up): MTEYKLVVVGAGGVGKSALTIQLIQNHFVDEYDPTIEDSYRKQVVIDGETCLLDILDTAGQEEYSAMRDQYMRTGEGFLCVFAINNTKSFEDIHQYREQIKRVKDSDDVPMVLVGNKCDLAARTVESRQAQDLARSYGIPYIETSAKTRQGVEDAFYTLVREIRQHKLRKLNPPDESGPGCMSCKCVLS
Rac1 mut GTP = alters GTP binding to activated mutant human Rac1; AID 764; 190,000 compounds, 0.11% hits; percent activity (GTP binding), % at 10 µM; GST-Rac1 activated beads, fluorescent GTP binding, flow cytometry; actives lie on both sides; 100% means binding = to untreated wells;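 active means GTP binding at least 20 percentage points away from the 100% baseline, in either direction, so actives lie on both sides; inconclusive means Compound likely fluorescent itself, or too few beads counted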
Cdc42 wt = modulators (inhibitors or activators) of GTP binding to human Cdc42 wildtype; P60953; GST-Cdc42 beads, Bodipy-GTP binding, flow cytometry; actives lie on both sides; percent activity (GTP binding), % at 10 µM; 190,000 compounds, 0.2% hits; AID 761;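 active means percent activity GTP binding at least 20 points away from the 100% baseline, either down as inhibitor or up as activator; inconclusive means compound flagged as likely green fluorescent from well-wide comparison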;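 further: median bead fluorescence of bound Bodipy-FL-GTP at 100 nM; below 100% means less GTP binding so inhibitor and above means activator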
Target sequence (P60953 whole entry, looked up): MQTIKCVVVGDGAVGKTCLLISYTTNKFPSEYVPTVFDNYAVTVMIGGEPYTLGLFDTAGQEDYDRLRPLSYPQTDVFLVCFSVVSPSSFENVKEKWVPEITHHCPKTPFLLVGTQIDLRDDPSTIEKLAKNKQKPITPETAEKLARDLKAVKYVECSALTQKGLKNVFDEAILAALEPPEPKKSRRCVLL
Rab2 wt GTP = changes GTP binding to wildtype dog Rab2A, up or down; P61105; GST-Rab2 wt beads, Bodipy-GTP binding, flow cytometry; GTP binding activity, % at 10 µM; 190,000 compounds, 0.19% hits; AID 760;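 active means GTP binding activity at least 20 points away from 100%, either lowered or raised; inconclusive means signal likely due to the compound's own green fluorescence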
Hits are given with their value; - = inactive; ? = inconclusive; [ ] = another dose, or the depositor's remark. Hits are enriched below; roughly 0.4% of the tested compounds scored in any of these assays.

SMILES | Rab7 wt GTP bind | Rac1 wt GTP bind | HRas wt GTP | Rac1 mut GTP | Cdc42 wt | Rab2 wt GTP
Cc1nnc2ccc(-c3ccc(NC(=O)c4ccco4)cc3)nn12 | - | 75 | - | - | - | -
COc1ccc(-c2cn(-c3ccccc3)c3[n+]2CCS3)cc1 | - | - | - | - | - | -
CCOc1ccc(S(=O)(=O)Nc2ccc(O)c(Sc3ncn[nH]3)c2)cc1 | - | - | - | - | - | -
Cc1cc(-c2n[nH]c(=S)n2/N=C/c2ccc(Cl)c([N+](=O)[O-])c2)n[nH]1 | - | - | - | - | - | -
COc1ccccc1Oc1ccccc1C(=O)O | - | 130[activator] | - | - | 122[activator] | -
COc1ccc(Cn2c(O)c(/C=N/NC(=O)c3cccnc3)c3ccccc3c2=O)cc1 | - | 60 | - | 72 | 68 | -
CCOc1ccc(C2=Nn3c(nnc3-c3ccco3)SC2)cc1 | - | - | 77 | - | 77 | 76
O=C(O)CCCN1C(=O)/C(=C\c2ccco2)SC1=S | - | - | - | - | - | -
CC(=O)Nc1ccc(Nc2nc(C)c([N+](=O)[O-])c(Nc3ccccc3)n2)cc1 | - | - | - | - | - | -
CCOC(=O)C1(C)NC(c2ccco2)C2C(=O)N(CC)C(=O)C21 (centres undefined) | - | - | - | - | - | -
CCC(C)(C(=O)NC1CCCC1)N(C)C(=O)c1ccccn1 (centres undefined) | - | - | - | - | - | -
NC(=S)N=Nc1c(O)[nH]c2cc(F)c(F)cc12 | - | - | - | - | - | 78
COCCNc1nc2c(c(=O)n(Cc3ccc(OC)cc3)c(=O)n2C)n1C | - | - | - | - | - | -
CCOC(=O)N1CCC(N2CCCC(CO)(Cc3cccc(Cl)c3)C2)CC1 (centres undefined) | - | - | - | - | - | -
COc1cc(OC)c(C(=O)OCC(=O)NCCc2ccccc2)cc1OC | - | - | - | - | - | -
COc1ccc(OC)c(S(=O)(=O)Nc2ccc(O)c(Sc3ncn[nH]3)c2)c1 | 21 | 31 | 39 | 36 | 36 | 35
CCC(/C=C1\Sc2ccc(OC)cc2N1CCO)=C\c1sc2ccc(OC)cc2[n+]1CCO | - | - | 78.0 | - | - | -
N#Cc1c(=O)c2nc(NCc3ccccc3)ncc2n2ccccc12 | - | 79 | - | - | - | -
COc1ccc(CN2CCNC(=O)C2CC(=O)NCCCn2cccn2)c(OC)c1 (centres undefined) | - | - | - | - | - | -
N#Cc1c2c(c(-c3ccccc3Cl)[nH]c1=S)CCCC2 | - | - | - | - | 79 | -
O=C(Nc1ncc(Cc2cccc(C(F)(F)F)c2)s1)c1ccc(-c2cccc([N+](=O)[O-])c2)o1 | - | - | - | - | - | -
O=C1c2ccccc2-n2c1nc1ccccc1c2=O | - | 77 | - | - | - | -
CSc1nc(O)cc(=O)n1-c1ccc(F)cc1 | - | - | - | - | - | -
O=C(NC1CCCCC1)C(c1ccco1)N(Cc1ccco1)C(=O)c1ccco1 (centres undefined) | - | - | 64 | - | - | -
Nc1c(C(=O)C2CC2)sc2nc(-c3cccs3)cc(C(F)(F)F)c12 | - | 120[activator] | - | - | - | -
SMILES | Rab7 wt GTP bind | Rac1 wt GTP bind | HRas wt GTP | Rac1 mut GTP | Cdc42 wt | Rab2 wt GTP
O=C1OC(c2ccc(F)cc2)=C/C1=C\c1ccc([N+](=O)[O-])o1 | 124[activator] | - | - | - | - | -
CC1CN(c2ccc([N+](=O)[O-])nc2)CC(C)O1 (centres undefined) | - | - | - | - | - | -
COC(=O)c1ccccc1NC(=O)CSCC(=O)Nc1ccccc1OC | 76 | - | - | - | - | -
Cc1ccc(-n2c(=O)cc(N3CCc4ccccc4C3)[nH]c2=O)cc1 | - | 126[activator] | - | - | - | -
COc1ccc(C(=O)N[C@H](C(=O)OCc2cc(=O)oc3cc(C)ccc23)C(C)C)cc1 | 20 | 33 | 37 | 33 | 33 | 31
O=C1Nc2ccc(Br)cc2C12NNc1ccccc1O2 (centres undefined) | - | - | - | - | 79 | -
